This is an account of results in PubChem BioAssay.

For some of these results: Entries with a potency or affinity are not part of this list. Calls of active or inactive are those of the source.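 The calls were made as follows, unless noted: active = calcium signal cut by more than 3 SD below the full-agonist control yet still positive, in both repeats and the earlier primary screen; inactive = the rest.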

The test system of test [1] is TRPC4 beta (transient receptor potential cation channel C4), mouse. Briefly: TRPC4 cation channel opening, retest – cell-based, Fluo4 calcium, HEK293 TRPC4beta/mu-opioid, duplicates, 10 µM, confirmation (AID 2426;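 active = fluorescence ratio normalized to control raised more than 50% in primary screen plus both repeat runs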;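 as to activation: percent rise of integrated ratio over buffer wells lacking compound which define 0%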). The conditions noted are these: Fluo4 calcium fluorescence, at 10 µM; active compounds read high.
Test [2] relates to transient receptor potential cation channel C4 beta (TRPC4), mouse. Briefly: TRPC4 cation channel opening, second retest – cell-based, second round, Fluo4, HEK293 TRPC4beta/mu-opioid, 1 µM, confirmation (AID 2461;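 active = primary screen active and over 50% activation in each of two duplicate runs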). Conditions: Fluo4 calcium fluorescence, at 1 µM; active compounds read high.
Test [3] deals with TRPC4 (transient receptor potential cation channel C4 beta), mouse. Briefly: potentiation of DAMGO EC20 TRPC4 response – cell-based, second round, Fluo-4, HEK293 TRPC4beta/mu-opioid, 1 µM, confirmation (AID 2554;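 active = primary screen hit whose fluorescence ratio, in both repeats, exceeds the weak agonist control mean by 3 SD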). The conditions noted are these: DAMGO EC20, Fluo-4 calcium flux, at 1 µM; active compounds read high. On the technique in general: A change in cytosolic calcium serves as a functional read-out for many receptors and channels.

Test [4] has as its system TRPC4 beta (transient receptor potential cation channel C4), mouse. Briefly: potentiation of DAMGO EC20 TRPC4 response – cell-based, Fluo-4, HEK293 TRPC4beta/mu-opioid, confirmation (AID 2555;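 active = primary screen hit whose calcium fluorescence ratio, in both repeats, exceeds the weak agonist control mean by 3 SD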). Conditions: DAMGO EC20, Fluo-4 calcium flux, at 10 µM; active compounds read high.
Test [5] addresses Short transient receptor potential channel 4 (Mus musculus) (UniProt Q9QUQ5). The experiment in a line: blockers of DAMGO-evoked TRPC4 calcium flux – cell-based, Fluo4, HEK293 TRPC4beta/mu-opioid, confirmation (AID 2636). Conditions: at 10 µM; active compounds read high.
Test [6] has the same target. The experiment in a line: blockers of DAMGO-evoked TRPC4 calcium flux – cell-based, second round, Fluo4, HEK293 TRPC4beta/mu-opioid, 1 µM, confirmation (AID 2637;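 active = calcium signal ratio cut to more than 3 SD under the fully stimulated control mean yet still positive, in both repeats and the primary screen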). Conditions: at 1 µM; active compounds read high.
Test [7] shares this target. The experiment in a line: potentiation of DAMGO-evoked TRPC4 calcium signal – cell-based, HEK293 TRPC4/mu-opioid, Fluo-4 calcium, EC20 DAMGO, dose response (AID 434941;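 active = earlier screen potentiator hit that boosts the TRPC4 ion channel at some dose, with a dose response; inactive = no potentiation, no dose response, or not a prior hit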;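 also: calcium entry triggered by an EC20 dose of DAMGO at the co-expressed mu-opioid receptor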).
For test [8] the target is unchanged. The experiment in a line: block of DAMGO-driven TRPC4 calcium entry – cell-based, HEK293 TRPC4/mu-opioid, Fluo-4 calcium, dose response (AID 434942;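 active = primary screen inhibitor hit that blocks the TRPC4 channel at some tested dose, yielding a dose curve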).
In test [9] the target is Short transient receptor potential channel 6 (Mus musculus) (UniProt Q61143). Briefly: TRPC6 blockade by TRPC4 inhibitor hits – cell-based, HEK293, membrane potential dye, duplicate, selectivity assay for TRPC4 inhibitor project, confirmation (AID 434948;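 active = active in primary screen and both duplicates, each dropping signal beyond three positive-control SD with fluorescence still positive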). Conditions: HEK293 TRPC6, membrane potential dye fluorescence, at 10 µM, stimulated with maximal-effect acetylcholine; active compounds read high.

Test [10] has the same target. The experiment in a line: TRPC6 opening by TRPC4 activator hits – cell-based, HEK293, membrane potential dye, duplicate, selectivity assay for TRPC4 activator project, confirmation (AID 434950;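 active = membrane potential signal rise above negative control mean plus 3 SD in both duplicates, also active in the earlier TRPC4 screen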;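 as to activation: 0% = buffer only wells and 100% = acetylcholine maximal-effect wells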). The conditions noted are these: HEK293 TRPC6, membrane potential fluorescence, at 10 µM; activation: active compounds read high; outcome: activation.
Test [11] has the same target. The experiment in a line: positive modulators of mouse TRPC6 channel – HEK293 cells, membrane potential dye, duplicate, selectivity assay for TRPC4 potentiator project, confirmation (AID 434952;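 active = compound raising the membrane signal above positive-control mean plus 3 SD in both repeats, and a primary screen hit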). Conditions: HEK293 TRPC6, membrane potential dye fluorescence, at 10 µM, maximal acetylcholine added after compound; active compounds read high.
In test [12] the target is Short transient receptor potential channel 4 (Mus musculus) (UniProt Q9QUQ5). Briefly: calcium flux activators in TRPC4/5HT1a cells, counter-screen for TRPC4 activator project, cell-based, second counter screen, HEK293 TRPC4/5HT1a, Fluo-4 (AID 434977;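 active = calcium signal rise above buffer-control mean plus 5 SD in both duplicates, and also a hit in the primary screen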;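 also: plate controls were assay buffer for no effect and maximal serotonin response for full effect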). The conditions noted are these: Fluo-4 calcium flux, at 10 µM; active compounds read high.
Test [13] can be described thus: serotonin-gated TRPC4 signal block – cell-based, second counter screen, HEK293 TRPC4/5HT1a, Fluo-4, counter-screen for TRPC4 inhibitor project, confirmation (AID 434978;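 active = primary screen active whose calcium signal fell more than 3 SD beyond the full-serotonin control mean in both duplicate plates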;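 also: serotonin given first at submaximal then at maximal dose after compound preincubation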). The conditions noted are these: Fluo-4 calcium flux, at 10 µM, serotonin added to trigger calcium flux; active compounds read high. Background: A counterscreen serves to expose hits that act by an unwanted route or on another target.

Test [14] deals with TRPC4 (mouse), co-expressed with 5HT1a in HEK293. The experiment in a line: enhancement of serotonin-evoked TRPC4 response – cell-based, second counter screen, HEK293 TRPC4/5HT1a, Fluo-4, counter-screen for TRPC4 potentiator project, confirmation (AID 434979;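 active = signal rise over 3 SD above mean of control wells given weak agonist, in both repeats and first screen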). Conditions: Fluo-4 calcium flux, at 10 µM, serotonin added at its EC20 dose; active compounds read high.
Test [15] can be described thus: nonspecific calcium rise without TRPC4 – cell-based, HEK293 mu-opioid receptor line, counter-screen for TRPC4 activator project, confirmation (AID 449723;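 active = hit in primary screen, with calcium signal over 5 SD above buffer well mean in both duplicates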;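 also: counter screen cells carry the mu-opioid receptor alone and lack TRPC4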). Conditions: HEK293 mu-opioid cells, Fluo-4 calcium fluorescence, at 10 µM; active compounds read high.
A short description of test [16]: nonspecific potentiation of DAMGO calcium response – cell-based, HEK293 mu-opioid receptor line, counter-screen for TRPC4 allosteric potentiator project, confirmation (AID 449724;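 active = calcium signal rise more than 3 SD above the low-dose agonist control mean, in both duplicate plates and the primary screen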;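 also: HEK293 cells carrying mu-opioid receptor only with no TRPC4 channel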). The conditions noted are these: HEK293 mu-opioid receptor cells, Fluo-4 calcium flux, at 10 µM, compound added before EC20 DAMGO stimulus; active compounds read high.
A short description of test [17]: nonspecific flux increase, KCNQ1-free cells – parental CHO cells, counter-screen for KCNQ1 potentiator project (AID 493006;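 active = duplicate-averaged activation above buffer control mean plus 5 SD of those controls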;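 as to activation: fluorescence ratio of max minus min over baseline after K+ and Tl+ depolarization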). Conditions: parental CHO-K1 cells, FluxOR thallium flux, at 10 µM; active compounds read high.
The target in test [18] is Potassium voltage-gated channel subfamily KQT member 1 (Homo sapiens) (UniProt P51787). The experiment in a line: enhancement of KCNQ1 channel thallium flux – FluxOR thallium flux, CHO cells, duplicates, confirmation (AID 493007;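 active = potentiation averaged over duplicate wells exceeding buffer-only control mean by more than 3 SD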;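 as to outcome: cells depolarized by a potassium plus thallium sulfate stimulus after compound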;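 as to potentiation: 0% = buffer-only wells and 100% = R-L3 activator control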). Conditions: KCNQ1 cell line, FluxOR thallium flux fluorescence, at 10 µM; active compounds read high, % of reference activator effect, buffer zero.
Test [19] deals with Potassium voltage-gated channel subfamily KQT member 2 (Rattus norvegicus) (UniProt O88943). The experiment in a line: KCNQ2 thallium flux enhancement – KCNQ2-CHO-K1 cells, selectivity assay for KCNQ1 potentiator project (AID 493009;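 active = mean duplicate potentiation above the buffer control mean plus 5 SD of buffer wells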;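 also: assay conditions were tuned for KCNQ1 rather than KCNQ2 modulators; signal is max minus min fluorescence divided by baseline after thallium stimulus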). The conditions noted are these: FluxOR thallium flux fluorescence, at 10 µM; active compounds read high, scaled: buffer 0, activator control 100.
Test [20] concerns the target Potassium voltage-gated channel subfamily KQT member 1 (Homo sapiens) (UniProt P51787). The experiment in a line: KCNQ1 activators by electrophysiology – IonWorks patch clamp, KCNQ1-CHO cells, orthogonal assay for KCNQ1 potentiator project, confirmation (AID 493184;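 active = current rise at least 3 SD above the untreated control mean in each of two repeat wells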). The conditions noted are these: automated patch clamp current, at 10 µM; active compounds read high. (In general: In patch-clamp work, channel activity is measured electrically.)

Chain of Potassium voltage-gated channel subfamily KQT member 2 (Rattus norvegicus) (O88943 whole entry, looked up): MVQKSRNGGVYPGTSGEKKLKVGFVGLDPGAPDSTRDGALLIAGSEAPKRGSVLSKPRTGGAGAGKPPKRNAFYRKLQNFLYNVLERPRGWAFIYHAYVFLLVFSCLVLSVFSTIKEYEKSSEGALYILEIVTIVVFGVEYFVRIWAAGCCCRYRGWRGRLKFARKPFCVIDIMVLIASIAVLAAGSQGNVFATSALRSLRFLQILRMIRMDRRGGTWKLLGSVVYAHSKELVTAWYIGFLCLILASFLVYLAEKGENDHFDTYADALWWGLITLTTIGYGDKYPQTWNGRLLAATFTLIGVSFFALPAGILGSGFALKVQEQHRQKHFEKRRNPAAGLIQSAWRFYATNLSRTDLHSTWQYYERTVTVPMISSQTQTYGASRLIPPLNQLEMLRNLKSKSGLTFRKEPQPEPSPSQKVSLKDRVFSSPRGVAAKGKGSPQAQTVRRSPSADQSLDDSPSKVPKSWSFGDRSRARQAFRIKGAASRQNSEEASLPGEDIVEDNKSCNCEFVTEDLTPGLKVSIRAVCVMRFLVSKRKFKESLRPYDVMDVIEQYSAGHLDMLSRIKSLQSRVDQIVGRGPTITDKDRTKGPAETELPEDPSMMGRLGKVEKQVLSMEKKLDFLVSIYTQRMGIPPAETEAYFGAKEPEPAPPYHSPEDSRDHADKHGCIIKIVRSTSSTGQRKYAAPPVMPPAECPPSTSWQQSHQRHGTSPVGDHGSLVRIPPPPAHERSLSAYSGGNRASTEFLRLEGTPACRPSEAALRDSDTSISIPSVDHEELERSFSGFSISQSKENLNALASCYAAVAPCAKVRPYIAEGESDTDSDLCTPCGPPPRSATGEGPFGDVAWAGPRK
Chain of Short transient receptor potential channel 6 (Mus musculus) (Q61143 whole entry, looked up): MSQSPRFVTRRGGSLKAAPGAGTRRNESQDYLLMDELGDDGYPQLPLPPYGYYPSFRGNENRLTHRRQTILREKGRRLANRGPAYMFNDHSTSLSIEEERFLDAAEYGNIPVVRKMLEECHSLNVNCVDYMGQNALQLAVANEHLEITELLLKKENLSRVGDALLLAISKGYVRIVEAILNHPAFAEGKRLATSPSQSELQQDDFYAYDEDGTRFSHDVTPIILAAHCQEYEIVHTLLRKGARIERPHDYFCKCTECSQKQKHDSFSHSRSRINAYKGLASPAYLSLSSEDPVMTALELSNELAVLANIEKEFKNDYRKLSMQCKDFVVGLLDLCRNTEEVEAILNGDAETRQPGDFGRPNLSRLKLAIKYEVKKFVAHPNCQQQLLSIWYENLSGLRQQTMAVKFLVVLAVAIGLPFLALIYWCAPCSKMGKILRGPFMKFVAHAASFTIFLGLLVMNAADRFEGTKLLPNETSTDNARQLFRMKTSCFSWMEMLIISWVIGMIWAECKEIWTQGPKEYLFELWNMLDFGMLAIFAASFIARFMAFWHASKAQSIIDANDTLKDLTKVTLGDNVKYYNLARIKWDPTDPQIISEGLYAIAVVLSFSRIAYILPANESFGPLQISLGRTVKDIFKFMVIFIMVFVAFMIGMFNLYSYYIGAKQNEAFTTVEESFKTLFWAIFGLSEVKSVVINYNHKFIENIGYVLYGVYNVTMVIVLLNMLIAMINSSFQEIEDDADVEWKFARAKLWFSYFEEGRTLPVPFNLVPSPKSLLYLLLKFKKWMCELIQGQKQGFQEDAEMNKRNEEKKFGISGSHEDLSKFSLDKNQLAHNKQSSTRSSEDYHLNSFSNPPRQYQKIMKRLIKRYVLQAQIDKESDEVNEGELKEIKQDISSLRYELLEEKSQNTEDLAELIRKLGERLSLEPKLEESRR
Chain of Short transient receptor potential channel 4 (Mus musculus) (Q9QUQ5 whole entry, looked up): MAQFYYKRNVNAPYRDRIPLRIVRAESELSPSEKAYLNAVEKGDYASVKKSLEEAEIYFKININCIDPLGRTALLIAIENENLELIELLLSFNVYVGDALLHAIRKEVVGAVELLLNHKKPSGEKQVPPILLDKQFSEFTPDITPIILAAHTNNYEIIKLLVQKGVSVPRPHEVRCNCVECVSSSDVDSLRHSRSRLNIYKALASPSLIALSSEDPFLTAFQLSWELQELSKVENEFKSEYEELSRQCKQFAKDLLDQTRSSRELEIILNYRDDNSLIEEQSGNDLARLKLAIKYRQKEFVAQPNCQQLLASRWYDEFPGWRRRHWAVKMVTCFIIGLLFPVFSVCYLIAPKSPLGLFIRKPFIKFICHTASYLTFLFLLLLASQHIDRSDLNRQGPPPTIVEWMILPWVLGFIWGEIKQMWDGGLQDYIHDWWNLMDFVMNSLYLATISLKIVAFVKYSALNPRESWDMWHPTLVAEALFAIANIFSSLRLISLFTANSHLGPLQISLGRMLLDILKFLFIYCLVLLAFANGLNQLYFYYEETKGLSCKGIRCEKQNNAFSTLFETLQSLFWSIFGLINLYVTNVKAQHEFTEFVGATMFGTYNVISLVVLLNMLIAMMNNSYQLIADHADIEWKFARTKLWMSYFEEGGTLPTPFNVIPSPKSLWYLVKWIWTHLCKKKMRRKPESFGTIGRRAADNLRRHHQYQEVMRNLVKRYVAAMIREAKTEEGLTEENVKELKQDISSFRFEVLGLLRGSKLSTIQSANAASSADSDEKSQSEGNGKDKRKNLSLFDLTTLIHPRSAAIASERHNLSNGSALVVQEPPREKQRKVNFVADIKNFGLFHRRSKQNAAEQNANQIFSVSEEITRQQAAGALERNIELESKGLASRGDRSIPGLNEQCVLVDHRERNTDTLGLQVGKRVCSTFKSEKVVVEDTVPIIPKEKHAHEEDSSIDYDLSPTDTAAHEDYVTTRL
Chain of Potassium voltage-gated channel subfamily KQT member 1 (Homo sapiens) (P51787 whole entry, looked up): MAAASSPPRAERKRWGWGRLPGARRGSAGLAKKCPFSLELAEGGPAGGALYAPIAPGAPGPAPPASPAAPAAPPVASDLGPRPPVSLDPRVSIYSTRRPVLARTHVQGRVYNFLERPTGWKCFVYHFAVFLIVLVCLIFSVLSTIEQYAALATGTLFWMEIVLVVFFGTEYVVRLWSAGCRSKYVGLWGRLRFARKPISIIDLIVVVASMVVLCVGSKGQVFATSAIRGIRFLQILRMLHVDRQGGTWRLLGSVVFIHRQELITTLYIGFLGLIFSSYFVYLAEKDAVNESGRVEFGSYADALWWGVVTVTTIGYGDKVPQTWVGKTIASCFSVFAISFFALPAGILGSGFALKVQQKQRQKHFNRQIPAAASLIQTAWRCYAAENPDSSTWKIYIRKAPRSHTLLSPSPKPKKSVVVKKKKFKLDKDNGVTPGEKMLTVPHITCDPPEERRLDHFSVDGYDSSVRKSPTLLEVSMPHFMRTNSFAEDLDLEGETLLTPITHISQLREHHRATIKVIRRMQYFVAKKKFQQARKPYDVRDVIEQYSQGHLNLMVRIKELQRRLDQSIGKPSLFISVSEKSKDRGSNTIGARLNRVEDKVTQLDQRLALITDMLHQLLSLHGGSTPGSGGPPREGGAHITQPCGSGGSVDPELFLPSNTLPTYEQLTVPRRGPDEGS

On to `CCN1CCN(c2ccc(S(=O)(=O)N3CCCCC3)cc2NC(=O)C(C)Oc2ccc(F)cc2)CC1` (centres undefined), for which the activation in test [1] is 185% (active); in test [10] it was 32.5% (active); in test [12], 9.95% (active). In addition, the outcome in [2], in [3], in test [4], in test [5], in test [6] and in [7] was inactive. Moreover, the outcome in [8], in test [9], in [11], in test [13], in [14] and in [15] was inactive. For the same compound, the outcome in test [16] was inactive.
With `COc1cc(OC)cc(C(=O)N[C@H](C(=O)OCC(=O)NC(C)c2ccccc2)C(C)C)c1` (some centres undefined), the activation in test [1] was 118% (active); in test [10], 36% (active); in test [12] it was 85.2% (active); in test [15], 45.3% (active). Moreover, the outcome in test [2], in test [3], in [4], in test [5], in test [6] and in [7] was inactive. In addition, the outcome in test [8], in test [9], in test [11], in test [13], in [14] and in [16] was inactive. Also, the result in [17], in test [18], in test [19] and in test [20] was inactive.
Turning to `O=C1CC(O)(C(F)(F)F)Oc2c1ccc1ccccc21` (centres undefined), the activation in test [1] is 216% (active); in test [12], 119% (active); in test [15], 102% (active); in [17] it was 222% (active). Also, the outcome in [2], in test [3], in test [4], in test [5], in [6] and in test [7] was inactive. Also, the outcome in test [8], in test [9], in test [10], in [11], in test [13] and in test [14] was inactive. Also, the result in test [16] and in test [20] was inactive. Also, the figures for the potentiation in test [18] and in test [19] were 71.5% (active) and 270% (active), respectively.
With `Clc1ccc(OCCNCCc2ccccc2)cc1`, the outcome in [1], in test [2], in test [3], in [4], in test [5] and in test [6] was inactive. In addition, the result in test [7], in [8], in [9], in [11], in [13] and in test [14] was inactive. Moreover, the result in [15] and in [16] was inactive. The activation in test [10] is 53% (active); in test [12], 24.4% (active).
As to `CCOC(=O)C1=NN(C(=O)c2ccc(C)cc2)C(O)(c2ccc(Cl)cc2)C1` (centres undefined), the activation was 98% (active) in test [1]; 217% (active) in test [10]; 66.4% (active) in [12]; 37.9% (active) in [15]; 630% (active) in [17]. The result in [2], in test [3], in test [4], in test [5], in [6] and in test [7] was inactive. Besides, the outcome in test [8], in test [9], in test [11], in test [13], in test [14] and in test [16] was inactive. The outcome in [20] was inactive. Also, the results for the potentiation in test [18] and in test [19] were 336% (active) and 655% (active), respectively.
On to `CNCCCOc1ccc2c(c1)CCC2`, for which the activation in test [1] was 75% (active); in test [10] it was 57% (active); in test [12] it was 16.2% (active). Further, the result in test [2], in [5], in test [6], in test [7], in [8] and in [9] was inactive. In addition, the result in test [11], in test [13], in test [14], in test [15] and in test [16] was inactive. Further, the results for the potentiation in test [3] and in test [4] were 24% (active) and 29% (active), respectively.
For the compound `O=C1/C(=C\c2cc(Cl)c(O)c(Cl)c2)SC(=S)N1Cc1ccccc1`, the activation in test [1] was 118% (active); in test [10], 1320% (active); in [12], 105% (active); in test [15], 248% (active); in test [16] it was 3240% (active). The result in test [2], in [3], in [5], in test [6], in test [7] and in test [8] was inactive. The result in test [9] and in test [13] was inactive. The potentiation in test [4] is 43% (active); in [14] it was 27.4% (active). Further, in [11], the potentiation, percent of control was 640% (active).
